Results from PubChem BioAssay (Tox21).
Inconclusive results are not listed. The source made the active and inactive calls. Unless noted, calls follow the shape of the dose curve; as a rule, active = well fitted curve in the direction sought with a large enough effect in the repeat runs; inconclusive = weak or mixed curves; inactive = no such curve, though single readings can be large; an effect the other way counts as inactive or inconclusive.

Experiments:
[1] = qHTS assay to identify small molecule agonists of H2AX (AID 1224845; active = well fitted activation curve with a large enough effect in the signal ratio in the repeat runs, not every such curve was filed as active; the % refers to the signal ratio)
Summary of the method: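 Phospho-H2AX Ser139 measured by HTRF (ex 320 nm; em 665 and 620 nm) after 24 hr antibody incubation. Compounds, 15 concentrations, 0.76% DMSO, were applied to CHO-K1 cells for 3hr at 37C before lysis.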

[2] = qHTS assay to identify small molecule agonists of the hypoxia (HIF-1) signaling pathway (AID 1224846; active = well fitted activation curve with a large enough effect in the signal ratio in the repeat runs, not every such curve was filed as active; the % refers to the signal ratio)
Summary of the method: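 HRE-bla ME-180 cells (beta-lactamase reporter under hypoxia response element) were plated at 2,000 cells/well in medium with 0.5% dialyzed FBS, rested 5 hrs, then given compounds in DMSO for 17 hrs at 37C, 5% CO2. Reporter induction was read with CCF4-AM FRET substrate.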

[3] = qHTS assay to identify small molecule agonists of H2AX - cell viability counter screen (AID 1224847; calls by dose curve; also: nearly all actives have a fitted effect of over 30% in size; also: potency is read from the fitted curve at half-maximal effect)
Summary of the method: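 For this counter screen, overnight-attached CHO-K1 cells received test compounds (15 concentrations, 0.76% DMSO final); 3 hr later at 37C, CellTiter-Glo reagent was added and luminescence recorded after 30 min at room temperature.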

[4] = qHTS RealTime-Glo MT Cell Viability Assay in HepG2 cells - 24 hour (AID 1224867); also: nearly all actives have a fitted effect of over 50% in size; also: potency is read from the fitted curve at half-maximal effect
Summary of the method: (§1)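 Cell number in HepG2 cultures estimated from NanoLuc luminescence generated by metabolic reduction of a prosubstrate by living cells. The homogeneous, nonlytic format allowed repeated reads at 0, 8, 16, 24, 32 and 40 h of compound exposure.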

[5] = qHTS RealTime-Glo MT Cell Viability Assay in HEK293 cells - 32 hour (AID 1224868); also: nearly all actives have a fitted effect of over 50% in size; also: potency is read from the fitted curve at half-maximal effect
Summary of the method: (§2)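 Homogeneous bioluminescent viability format in HEK293 cells (600 cells/well). Following 5 h at 37 C/5% CO2, 23 nL compound was pintooled; the signal was measured repeatedly during 40 h incubation.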

[6] = A CellTox Green Cytotoxicity Assay to monitor cytotoxicity in HEK293 cells - 0 hour (AID 1224869); also: nearly all actives have a fitted effect of over 50% in size
Summary of the method: (§3)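 HEK293 cells premixed with CellTox Green dye were seeded at 600 cells/well and left 5 h at 37 C/5% CO2 before pin transfer of 23 nL compound in DMSO. Fluorescence from dye bound to dead-cell DNA was read during 40 h treatment.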

[7] = qHTS RealTime-Glo MT Cell Viability Assay in HepG2 cells - 40 hour (AID 1224870); also: nearly all actives have a fitted effect of over 50% in size; also: potency is read from the fitted curve at half-maximal effect
Summary of the method: (§4)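 Real-time viability: cells seeded at 600 per well together with NanoLuc and cell-permeant prosubstrate, compounds added after 5 h incubation. Luminescence tracked at 0, 8, 16, 24, 32 and 40 h of exposure.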

[8] = A CellTox Green Cytotoxicity Assay to monitor cytotoxicity in HEK293 cells - 40 hour (AID 1224871); also: nearly all actives have a fitted effect of over 45% in size; also: potency is read from the fitted curve at half-maximal effect
Summary of the method: as §3

[9] = qHTS RealTime-Glo MT Cell Viability Assay in HepG2 cells - 8 hour (AID 1224873); also: nearly all actives have a fitted effect of over 55% in size; also: potency is read from the fitted curve at half-maximal effect
Summary of the method: as §4

[10] = qHTS RealTime-Glo MT Cell Viability Assay in HEK293 cells - 40 hour (AID 1224874); conditions: RealTime-Glo luminescence; max response: active compounds read low; also: nearly all actives have a fitted effect of over 50% in size; also: potency is read from the fitted curve at half-maximal effect
Summary of the method: (§5)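 HEK293 cells mixed with RealTime-Glo reagents (NanoLuc plus cell-permeant prosubstrate) at 600 cells/well, preincubated 5 h at 37 C/5% CO2, then given 23 nL compound in DMSO. Nonlytic luminescence from viable cells was read at 0, 8, 16, 24, 32 and 40 h.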

[11] = A CellTox Green Cytotoxicity Assay to monitor cytotoxicity in HEK293 cells - 24 hour (AID 1224875); also: nearly all actives have a fitted effect of over 45% in size; also: potency is read from the fitted curve at half-maximal effect
Summary of the method: as §3

[12] = qHTS RealTime-Glo MT Cell Viability Assay in HepG2 cells - 32 hour (AID 1224877); also: nearly all actives have a fitted effect of over 55% in size; also: potency is read from the fitted curve at half-maximal effect
Summary of the method: as §1

[13] = A CellTox Green Cytotoxicity Assay to monitor cytotoxicity in HepG2 cells - 24 hour (AID 1224878); also: nearly all actives have a fitted effect of over 45% in size; also: potency is read from the fitted curve at half-maximal effect
Summary of the method: (§6)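 HepG2 cells were seeded together with the CellTox Green dye at 600 cells/well, left 5 h at 37 C/5% CO2, then given compounds in DMSO. Fluorescence from dye bound to dead-cell DNA was read repeatedly over 40 h of treatment at 37 C.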

[14] = A CellTox Green Cytotoxicity Assay to monitor cytotoxicity in HepG2 cells - 40 hour (AID 1224879); also: nearly all actives have a fitted effect of over 40% in size; also: potency is read from the fitted curve at half-maximal effect
Summary of the method: as §6

[15] = qHTS RealTime-Glo MT Cell Viability Assay in HEK293 cells - 0 hour (AID 1224880); also: top concentration of the series differs between compounds; nearly all actives have a fitted effect of over 45% in size
Summary of the method: as §5

[16] = A CellTox Green Cytotoxicity Assay to monitor cytotoxicity in HEK293 cells - 32 hour (AID 1224881); also: nearly all actives have a fitted effect of over 40% in size; also: potency is read from the fitted curve at half-maximal effect
Summary of the method: as §3

[17] = qHTS RealTime-Glo MT Cell Viability Assay in HEK293 cells - 16 hour (AID 1224872); also: nearly all actives have a fitted effect of over 50% in size; also: potency is read from the fitted curve at half-maximal effect
Summary of the method: as §2

[18] = A CellTox Green Cytotoxicity Assay to monitor cytotoxicity in HepG2 cells - 16 hour (AID 1224876); also: nearly all actives have a fitted effect of over 45% in size; also: potency is read from the fitted curve at half-maximal effect
Summary of the method: as §6

[19] = qHTS assay to identify small molecule antagonists of the estrogen related receptor (ERR) signaling pathway from Tox21 library (AID 1224848); also: nearly all actives have a fitted effect of over 50% in size; also: potency is read from the fitted curve at half-maximal effect
Summary of the method: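 Reading was by luminescence 30 min after ONE-Glo addition. Before that, ERR cells at 2,000 per well had rested 6 h at 37 C/5% CO2 and then received pin-tooled compounds in DMSO for 18 h at 37 C.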

[20] = qHTS assay to identify small molecule agonists of the estrogen related receptor (ERR) signaling pathway from Tox21 library (AID 1224849; calls by dose curve; also: nearly all actives have a fitted effect of over 15% in size); conditions: ERR reporter cell line, ONE-Glo luciferase, 18 h; at 92.4 µM (top of the series) unless noted
Summary of the method: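 ERR reporter cell line (NTP) seeded, rested 6 h at 37 C/5% CO2, then pinned with Tox21 compounds in DMSO. After 18 h at 37 C, ONE-Glo luciferase luminescence was read following 30 min at room temperature.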
% is scaled to controls: 0 for no effect and ±100 for the full control effect.

OCCCCCCCCCCCCBr
active: Potency [3] 102 µM | Potency [5] 9.92 µM | Potency [10] 11.1 µM | Potency [14] 11.1 µM
inactive: Potency [1] | Potency [2] | Potency [4] | Potency [6] | Potency [7] | Potency [8] | Potency [9] | Potency [11] | Potency [12] | Potency [13] | Potency [15] | Potency [16]

CN(C)CCCOC1(Cc2ccccc2)CCCCCC1
inactive: Potency [1] | Potency [2] | Potency [3] | Potency [4] | Potency [5] | Potency [6] | Potency [7] | Potency [8] | Potency [17] | Potency [9] | max response [10] 0.0267% | Potency [11] | Potency [12] | Potency [13] | Potency [14] | Potency [16]

NC(=O)CC[C@@H]1NC(=O)[C@H](Cc2ccccc2)NC(=O)[C@H](Cc2ccc(O)cc2)NC(=O)CCSSC[C@@H](C(=O)N2CCC[C@H]2C(=O)N[C@@H](CCCN=C(N)N)C(=O)NCC(N)=O)NC(=O)[C@H](CC(N)=O)NC1=O
inactive: Potency [1] | Potency [2] | Potency [3] | Potency [4] | Potency [5] | Potency [6] | Potency [7] | Potency [8] | Potency [17] | Potency [9] | max response [10] 0.946% | Potency [11] | Potency [18] | Potency [13] | Potency [14] | Potency [15] | Potency [16]

CC(C)OC(=O)c1cc2c(OCC(O)CNC(C)(C)C)cccc2[nH]1 (configuration not stated)
active: Potency [5] 9.52 µM | Potency [17] 4.77 µM | Potency [10] 9.52 µM
inactive: Potency [1] | Potency [2] | Potency [3] | Potency [4] | Potency [6] | Potency [7] | Potency [9] | Potency [18] | Potency [12] | Potency [13] | Potency [15]

Cc1cccc(S(=O)(=O)O)c1C
inactive: Potency [1] | Potency [2] | Potency [4] | Potency [5] | Potency [6] | Potency [7] | Potency [8] | Potency [17] | Potency [9] | max response [10] -3.36% | Potency [11] | Potency [18] | Potency [13] | Potency [14] | Potency [15] | Potency [16]

O=c1[nH]cnc2nc[nH]c12
inactive: Potency [1] | Potency [2] | Potency [19] | activity change, positive = activation [20] 9.65% [at 42.5 µM] | Potency [4] | Potency [5] | Potency [6] | Potency [7] | Potency [8] | Potency [17] | Potency [9] | max response [10] 3.71% | Potency [11] | Potency [18] | Potency [12] | Potency [13] | Potency [14] | Potency [15] | Potency [16]

CCCC(c1cc(C(C)(C)C)c(O)cc1C)c1cc(C(C)(C)C)c(O)cc1C
active: Potency [3] 25.6 µM | Potency [19] 15.5 µM | Potency [4] 39.4 µM | Potency [5] 19.7 µM | Potency [7] 31.3 µM | Potency [8] 49.6 µM | Potency [17] 24.8 µM | Potency [9] 39.4 µM | Potency [10] 17.6 µM | Potency [11] 55.6 µM | Potency [18] 44.2 µM | Potency [12] 35.1 µM | Potency [13] 39.4 µM | Potency [14] 31.3 µM | Potency [16] 49.6 µM
inactive: Potency [1] | activity change, positive = activation [20] -83.3% | Potency [6] | Potency [15]
